From PubChem BioAssay
In the library only some 11% were active in any assay of this set; here they are far more common.
HP1b binding inh = HTS for Inhibitors of HP1-beta Chromodomain Interactions with Methylated Histone Tails; AID 540317, 2011; Potency, µM (titrated, usually from 114 µM), for the others: at the top dose activity change, negative = inhibition, usual class: inhibitors; AlphaScreen HP1-beta / biotin-H3K9me3 peptide binding; hit rate 0.56% among 390,000; also: potency is read from the fitted curve at half-maximal effect; nearly all actives have a fitted effect of over 70% in size
Target sequence (P83916 whole entry, looked up): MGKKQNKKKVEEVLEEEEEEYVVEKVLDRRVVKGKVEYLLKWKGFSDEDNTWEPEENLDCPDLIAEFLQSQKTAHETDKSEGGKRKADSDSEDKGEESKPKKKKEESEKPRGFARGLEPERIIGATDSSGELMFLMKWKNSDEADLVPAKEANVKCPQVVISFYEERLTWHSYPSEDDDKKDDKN
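AlphaScreen: HP1-beta (50 nM) preformed 30 min with biotin-H3(1-18)K9me3 peptide (50 nM) in PBS pH 7.4, 0.01% Tween-20. Compound added for 30 min at RT, then streptavidin donor/nickel chelate acceptor beads (10 ug/mL) for 30 min.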
L3MBTL1 block = qHTS Assay for the Inhibitors of L3MBTL1 | hit rate 0.66% among 230,000 | AlphaScreen L3MBTL1–H3K9me1 peptide binding | Lethal(3)malignant brain tumor-like protein 1 (Homo sapiens), Q9Y468 | Potency, µM (highest dose often 57.1 µM), for the others: at the top dose activity, negative = inhibition, most hits filed as inhibitors; also: potency is read from the fitted curve at half-maximal effect; % is scaled to controls: 0 for no effect and ±100 for the full control effect; nearly all actives have a fitted effect of over 60% in size
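Displacement of a biotinylated histone H3(1-15) peptide monomethylated at Lys9 (75 nM) from L3MBTL1 (50 nM) was measured by AlphaScreen after a 30 min room-temperature compound incubation; cefsulodin titration served as intraplate control.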
BAZ2B inh = qHTS Assay for Inhibitors of BAZ2B; Bromodomain adjacent to zinc finger domain protein 2B (Homo sapiens), Q9UIF8; AlphaScreen BAZ2B-H3K14Ac peptide displacement; Potency, µM (top dose mostly 114 µM), inactives show top-dose activity change, negative = inhibition, most hits filed as inhibitors; hit rate 4.4% among 360,000; also: potency is read from the fitted curve at half-maximal effect; % is scaled to controls: 0 for no effect and ±100 for the full control effect; nearly all actives have a fitted effect of over 60% in size
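Multi-concentration screen (max 110 uM) measuring displacement of acetylated histone H3 peptide from BAZ2B by AlphaScreen, using 50 nM protein, 50 nM peptide and 10 ug/mL streptavidin donor plus Ni-chelate acceptor beads.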
JMJD2A Tudor = qHTS Assay for Inhibitors of JMJD2A-Tudor Domain; hit rate 4.4% among 390,000; Potency, µM (series often up to 114 µM), inactives show at the highest dose activity change, negative = inhibition, hits mostly inhibitors; AlphaScreen JMJD2A-Tudor / H3K4me3 peptide binding; Lysine-specific demethylase 4A (Homo sapiens), O75164; also: potency is read from the fitted curve at half-maximal effect; % is scaled to controls: 0 for no effect and ±100 for the full control effect; nearly all actives have a fitted effect of over 50% in size
G9a inh = qHTS Assay for Inhibitors of Histone Lysine Methyltransferase G9a | G9a H3K9 monomethylation, AlphaScreen, 2 h | AID 504332, 2011 | hit rate 8.8% among 350,000 | Potency, µM (top dose mostly 102 µM), for the others: at the top dose activity, negative = inhibition, most hits filed as inhibitors | Histone-lysine N-methyltransferase EHMT2 (Homo sapiens), Q96KQ7; also: potency is read from the fitted curve at half-maximal effect; % is scaled to controls: 0 for no effect and ±100 for the full control effect; nearly all actives have a fitted effect of over 75% in size
Target sequence (Q96KQ7 913-1193 limits assumed): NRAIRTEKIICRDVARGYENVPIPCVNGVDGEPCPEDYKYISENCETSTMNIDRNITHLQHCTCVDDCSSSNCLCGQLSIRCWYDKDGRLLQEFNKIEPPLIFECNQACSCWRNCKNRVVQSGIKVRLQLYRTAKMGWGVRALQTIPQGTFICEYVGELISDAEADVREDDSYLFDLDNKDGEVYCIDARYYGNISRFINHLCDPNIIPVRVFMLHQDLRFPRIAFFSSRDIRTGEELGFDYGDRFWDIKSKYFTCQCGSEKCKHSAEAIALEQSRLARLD
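G9a (20 nM) was preincubated 15 min with compound, then reacted 2 h at room temperature with 500 nM biotin-H3K9 peptide and 20 µM SAM. Monomethyl-H3K9 detected by AlphaScreen using anti-H3K9me1 antibody.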
PI5P4Ka inh = qHTS for Inhibitors of phosphatidylinositol 5-phosphate 4-kinase (PI5P4K); PI5P4Kalpha enzyme, ADP-Glo luminescence, 60 min; stronger effect = lower value; hit rate 1.2% among 330,000; max response, %; Phosphatidylinositol 5-phosphate 4-kinase type-2 alpha (Homo sapiens), P48426; active = max response of -50% or lower; inconclusive = between -30% and -50%; inactive = -30% or higher; also: value at the top dose of about 77 µM; % is scaled to controls: 0 for no effect and ±100 for the full control effect
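Quantitative HTS of the MLSMR library against PI5P4Kalpha with substrate. ATP added last at 5 microM final; room temperature, 60 minutes. Remaining ATP depleted, ADP converted and read as luminescence.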
ADP-Glo interf = qHTS for Inhibitors of PI5P4K: ADP-Glo counter assay; shares compounds with PI5P4Ka inh; ADP-Glo detection counter-screen, luciferase luminescence, no enzyme; Potency, µM (titrated, usually from 76.9 µM), without a hit: top-dose activity change, negative = inhibition, actives largely listed as inhibitors; 1,100 tested, under 10 active; AID 743285, 2014
* marks the source's active call; other numbers are inactive results; i = inactive; ? = inconclusive; . = no result shown; [ ] = dose if it differs, or a comment. Unless noted, calls follow the shape of the dose curve; as a rule, active = well fitted curve in the direction sought with a large enough effect; inconclusive = small, poorly fitted or top-dose-only effect, or another doubt; inactive = no such curve, though single readings can be large; an effect the other way counts as inactive or inconclusive.

SMILES | HP1b binding inh | L3MBTL1 block | BAZ2B inh | JMJD2A Tudor | G9a inh | PI5P4Ka inh | ADP-Glo interf
Cn1c(-c2ccccc2)c(C(=O)CC#N)c2ccccc21 | 20% | 11% | -9% | -5% | -1% | 2 | .
Cc1ccc(NC(=O)CN2CCN(Cc3ccccc3)CC2)cc1 | 46% | . | -3% | -9% | -3% | 1 | .
Cc1ccc(NC(=O)c2ccc3c(c2)NC(=O)CS3)nc1 | ? | -4% | -18% | -21% | 10µM* | -57* | -9%
COc1ccccc1C(=O)NNC(=O)c1ccccc1Br | 17% | 3%[2.29 µM] | 2% | -13% | -5%[0.501 µM] | 4 | .
O=S(=O)(c1ccccc1)N1N=C(c2cccs2)CC1c1ccc(Br)cc1 (centres undefined) | 27% | 5% | -35% | -2% | -14% | -55* | 5%
CCCCC/C=C\C\C=C/C=C/C=C/[C@@H](SC[C@H](N)C(=O)O)[C@@H](O)CCCC(=O)O | . | . | . | . | 38%[59 µM] | . | .
CCCc1cc(=O)oc2cc(C)c(CN3CCCC3)c(O)c12 | -14% | 8.9µM* | 13µM* | 50µM* | 89µM* | -81* | -10%
O=S(=O)(c1ccc(Br)cc1)N1CCn2cccc2C1c1ccc(Br)cc1 (centres undefined) | 9% | . | -11% | -17% | -19%[59 µM] | . | .
CC(=O)Nc1ccc2nc(SCC(=O)NCCOc3ccccc3)sc2c1 | 9% | . | ? | ? | 11%[59 µM] | -61* | 2%
CCOC(=O)C(CCCOc1cccc(CC)c1)C(=O)OCC | 195% | . | 113% | 184% | 298% | 8 | .
CCn1nc(C)c(CCN(C)C(=O)Nc2cccc(Cl)c2C)c1C | 24% | . | -7% | -6% | -1%[59 µM] | . | .
NC(=O)c1ccsc1NC(=O)COC(=O)c1ccccc1F | 18% | -7% | 11% | -8% | -12%[12.7 µM] | -54* | -10%
CCCn1c(N)c(N(CCOC)C(=O)c2cc(-c3ccco3)nc3ccccc23)c(=O)[nH]c1=O | 14% | . | ? | ? | 40µM* | -52* | -6%
COc1cc(NC2=Nc3cccc4cccc2c34)cc(OC)c1OC | ? | -12% | 50µM* | ? | 50µM* | -50* | -3%
CCN1CCN(Cc2ccc(NC(=O)c3ccc(C)c(NC(=O)c4csc(-c5ccncc5)n4)c3)cc2C(F)(F)F)CC1 | 11% | . | ? | ? | 13%[12.7 µM] | -65* | 4%
COc1ccc(C(=O)NCCSc2ccccc2)cc1OC | -14% | -3%[11.4 µM] | -15% | 11µM* | -6% | -87* | -12%
Cc1cc(SCC(=O)OC/C(O)=C(\C#N)c2nc3ccccc3[nH]2)c(C)cc1Br | 34% | 5% | -8% | -9% | 15%[59 µM] | 3 | .
O=c1c2ccccc2[nH]c2ccc(O)cc12 | ? | . | 56µM* | ? | 40µM* | -73* | -11%
COc1cc(Cl)c(C)cc1NC(=O)CSc1sc2c(O)cc(=O)[nH]c2c1C#N | 1% | . | 40µM* | 56µM* | ? | -73* | -6%
Cc1ccc(NC(=O)CCN2CCN(CCO)CC2)cc1C | -20% | . | 1% | -11% | -4%[59 µM] | . | .
CCOc1ccc(Cl)cc1S(=O)(=O)n1cnc2ccccc21 | 19% | 1% | 1% | -4% | -12%[59 µM] | 1 | -7%
Cc1ccc(-n2c(=S)[nH]c3sc4c(c3c2=O)CCC4)cc1 | 10% | -5% | -20% | -34% | 45µM* | -55* | 0%
O=C(NCC1CCCCC1)c1cccc([N+](=O)[O-])c1 | 37% | 8% | ? | -10% | . | -62* | 1%
O=C(CSc1nc2c(cnn2-c2cccc(Cl)c2)c(=O)[nH]1)NCC1CCCO1 (centres undefined) | 21% | 2% | -6% | -18% | 2%[12.7 µM] | . | -6%
COc1ccc(-c2ccc3c(N)c(C(=O)Nc4ccc(C)cc4C)sc3n2)cc1OC | 44% | . | -13% | -14% | ? | . | .
SMILES | HP1b binding inh | L3MBTL1 block | BAZ2B inh | JMJD2A Tudor | G9a inh | PI5P4Ka inh | ADP-Glo interf
S=c1nc(-c2ccccc2)n(CCCN2CCOCC2)c2c1CCCC2 | -4% | 1% | . | -17% | 8%[59 µM] | . | .
COc1cc(/C=N/NC(=O)C(Cc2c[nH]c3ccccc23)NC(=O)OCC(C)C)cc([N+](=O)[O-])c1OCc1ccccc1 (centres undefined) | 27% | -25% | -37% | -17% | ? | 6 | .
O=C(Cn1cnc2scc(-c3cccc([N+](=O)[O-])c3)c2c1=O)NCc1ccco1 | ? | . | 45µM* | 22µM* | 11%[59 µM] | -94* | 4%
Cc1cc(NC(=O)CCCn2cc([N+](=O)[O-])cn2)n(Cc2ccc(F)cc2)n1 | 5% | . | 2% | -22% | 9% | -68* | -12%
NC(=O)[C@@H]1CC2(CC(c3cccc(NC(=O)COc4ccc(Cl)cc4)c3)=NO2)CN1C(=O)COc1ccc(Cl)cc1 (some centres undefined) | 26% | . | -11% | -19% | 5%[12.7 µM] | -7 | -9%
N#CCCn1c(=O)c(-c2cc(F)cc(F)c2)nc2cnc(OCc3ccccc3)nc21 | . | . | . | . | -27%[12.7 µM] | . | .
CN(C)c1ccc(/C=N/Nc2nc3ccccc3o2)cc1 | 30% | . | -2% | -16% | 3% | -9 | .
Cc1cccc(-n2cc(CN3CCN(c4ccccn4)CC3)c(-c3cccc(F)c3)n2)c1 | 48% | -13% | -20% | -9% | -3% | 12 | .
Cc1oc(-c2ccc(Cl)cc2)cc1-c1nn2c(-c3ccoc3C)nnc2s1 | -25% | ? | 4% | ? | ? | -65* | 0%
CCc1ccccc1S(=O)(=O)Cc1ccc(C(=O)NCCc2ccc(Cl)cc2)o1 | 39% | . | -5% | -13% | 12%[59 µM] | . | .
CCCOc1ccc(CSc2ncn[nH]2)cc1 | ? | ? | 1% | 3.2µM* | 13µM* | -71* | 3%
CCOC(=O)N1CCN(C(=O)CCS(=O)(=O)c2ccc3c(c2)CCN3C(=O)CC)CC1 | 38% | . | -14%[57.1 µM] | -1% | 2% | ? | -2%
COc1ccc(-n2c(=O)c(-c3cccs3)nc3cnc(N4CCN(C)CC4)nc32)cc1 | . | . | . | . | 1%[0.501 µM] | . | .
CC1CCN(S(=O)(=O)c2ccc3nc(Nc4cccc(F)c4)ccc3c2)CC1 | 85% | . | 26% | 31% | 25%[59 µM] | . | .
COc1cc(/C=C2/C(=O)NN(c3ccc(Cl)cc3)C2=O)ccc1OC(=O)c1ccco1 | -35% | 1% | ? | ? | ? | ? | .
Cc1cc(C)c(NC(=O)OCCN2CCOCC2)c(C)c1 | ? | -3% | 11% | -28%[11.4 µM] | 14% | -63* | 0%
